# Measured values taken from the antibiotic and cytotoxicity screens of Wong et al. (2023).
# In all, about 39,000 compounds went through this assay and about 3,300 (8.5%) were called active. The sample holds actives, similar compounds and a random draw of the others, so the mix is not that of the screen.
# System: HepG2
# Test: cytotoxicity call (relative viability < 0.9)
# Settings: 10 µM
row,Compound,cytotoxicity call
1,C[C@@H]1CN([C@@H](C)CO)C(=O)c2cc(NS(=O)(=O)c3cn(C)cn3)ccc2O[C@@H](C)CCCCO[C@@H]1CN(C)C(=O)CCCN(C)C,inactive
2,Cc1ccc(S(=O)(=O)N(C)C[C@H]2Oc3ccc(NS(=O)(=O)c4c(C)noc4C)cc3C(=O)N([C@H](C)CO)C[C@@H]2C)cc1,inactive
3,CC(C)CN[C@H]1CCS(=O)(=O)C1,inactive
4,C[C@@H]1CN([C@@H](C)CO)C(=O)c2cc(NS(=O)(=O)c3ccc(Cl)cc3)ccc2O[C@@H](C)CCCCO[C@H]1CN(C)C(=O)CCC(F)(F)F,inactive
5,C=CC1=C(C(=O)O)N2C(=O)[C@@H](NC(=O)/C(=N\OCC(=O)O)c3csc(N)n3)[C@H]2SC1,inactive
6,OCCCn1cnnc1,inactive
7,CN1C(=O)c2cc(NC(=O)c3cccs3)ccc2OC[C@@H]2O[C@@H](CC(=O)NCC(F)(F)F)CC[C@@H]21,inactive
8,C[C@H]1CN([C@@H](C)CO)C(=O)Cc2cc(NS(=O)(=O)c3ccccc3)ccc2O[C@H]1CN(C)S(C)(=O)=O,inactive
9,C[C@H]1CN([C@@H](C)CO)S(=O)(=O)c2ccc(-c3ccc(C(=O)N(C)C)cc3)cc2O[C@@H]1CN(C)C(=O)C1CCOCC1,inactive
10,Cc1noc(C)c1NC(=O)Nc1ccc2c(c1)C(=O)N([C@H](C)CO)C[C@H](C)[C@@H](CN(C)S(=O)(=O)c1ccc(F)cc1)OCCCC[C@@H](C)O2,inactive
11,CC(C)NC(=O)Nc1ccc2c(c1)CC(=O)N([C@H](C)CO)C[C@@H](C)[C@@H](CN(C)S(=O)(=O)c1ccccc1)O2,inactive
12,COCCCNC(=O)[C@@]1(Sc2ccc(C)cc2)CC(=O)N(Cc2cc(C(F)(F)F)cc(C(F)(F)F)c2)[C@@H]1c1ccc(CO)cc1I,inactive
13,C[C@@H]1CCCCO[C@H](CN(C)Cc2ccc3c(c2)OCO3)[C@@H](C)CN([C@H](C)CO)C(=O)c2cc(NC(=O)NC3CCCCC3)ccc2O1,inactive
14,CC(C)C[C@@H]1NC(=O)[C@H]2C[C@@H](C(=O)NCCCC[N+](C)(C)C)[C@@H](c3cccc(OCCO)c3)N2C1=O,inactive
15,C[C@H]1CN([C@@H](C)CO)C(=O)c2cc(NS(=O)(=O)c3ccccc3)ccc2O[C@@H]1CN(C)Cc1ccncc1,inactive
16,COc1ccc2c3c([nH]c2c1)[C@@H](CO)N(CC1CCCC1)C[C@]13CCN(CC1)C(=O)Nc1cccc(c1)F,inactive
17,C[C@@H]1CCCCO[C@H](CN(C)S(=O)(=O)c2cccs2)[C@@H](C)CN([C@@H](C)CO)C(=O)c2cc(NS(=O)(=O)c3cn(C)cn3)ccc2O1,inactive
18,CCNC(=O)c1csc(N)n1,inactive
19,C[C@@H]1CN([C@H](C)CO)C(=O)c2cccc(NC(=O)c3cnccn3)c2O[C@H]1CN(C)Cc1ccccc1,active
20,COc1ccc(CN(C)C[C@@H]2OCCCC[C@H](C)Oc3ccc(NC(=O)Nc4ccc5c(c4)OCO5)cc3C(=O)N([C@H](C)CO)C[C@@H]2C)cc1,inactive
21,C[C@H]1CCCCO[C@@H](CN(C)Cc2ccncc2)[C@@H](C)CN([C@@H](C)CO)C(=O)c2cc(NC(=O)CCC(F)(F)F)ccc2O1,inactive

row,Compound,cytotoxicity call
1,COc1ccc(S(=O)(=O)Nc2cccc3c2O[C@@H](CN(C)Cc2ccc(Oc4ccccc4)cc2)[C@@H](C)CN([C@@H](C)CO)C3=O)cc1,inactive
2,Cc1noc(C)c1NC(=O)Nc1ccc2c(c1)C(=O)N([C@@H](C)CO)C[C@@H](C)[C@H](CN(C)C(=O)Nc1ccc(F)cc1)OCCCC[C@H](C)O2,inactive
3,C[C@H](CO)N1C[C@H](C)[C@H](CN(C)Cc2ccccc2)Oc2ccc(NC(=O)Nc3ccc(C(F)(F)F)cc3)cc2CC1=O,active
4,O=C1CCNc2cc3ccccc3cc21,active
5,C[C@@H]1CN([C@H](C)CO)C(=O)Cc2cc(NC(=O)C3CCCCC3)ccc2O[C@@H]1CN(C)Cc1ccc(Oc2ccccc2)cc1,inactive
6,C[C@H](CO)N1C[C@H](C)[C@H](CN(C)S(=O)(=O)c2ccc(F)cc2)OCCCC[C@H](C)Oc2ccc(NS(=O)(=O)c3ccc(Cl)cc3)cc2C1=O,inactive
7,C=CCNC(=O)[C@@H]1[C@H]2C(=O)O[C@H](c3ccccc3)[C@H](c3ccccc3)N2[C@H](c2ccccc2OCCO)[C@@]12C(=O)Nc1ccc(C#Cc3ccc(OC)cc3)cc12,inactive
8,Cc1cc(C(=O)Nc2cccc3c2O[C@H](CN(C)S(=O)(=O)c2ccc(Cl)cc2)[C@@H](C)CN([C@H](C)CO)C3=O)n(C)n1,inactive
9,CN(C)c1nc(N)nc(CSc2nnnn2C)n1,inactive
10,COc1ccc(NC(=O)Nc2ccc3c(c2)C(=O)N([C@H](C)CO)C[C@@H](C)[C@H](CN(C)S(=O)(=O)c2ccc(Cl)cc2)OCCCC[C@@H](C)O3)cc1,active
11,Cc1ccc(C(=O)Oc2ccc(/C=N/c3cccs3)cc2)cc1,active
12,CC#CCn1c(N2CCC[C@@H](N)C2)nc2c1c(=O)n(Cc1nc(C)c3ccccc3n1)c(=O)n2C,active
13,CC(C)NC(=O)Nc1ccc2c(c1)CC(=O)N([C@H](C)CO)C[C@H](C)[C@H](CN(C)Cc1ccc(C(=O)O)cc1)O2,inactive
14,COc1ccc(NC(=O)Nc2ccc3c(c2)C(=O)N([C@@H](C)CO)C[C@H](C)[C@H](CN(C)Cc2ccccc2)OCCCC[C@H](C)O3)cc1,inactive
15,COc1ccc(OC)c(S(=O)(=O)N2[C@@H]3CC[C@@H](C3)[C@H]2c2nc3cccc(OCc4ccc(F)cc4)c3[nH]2)c1,inactive
16,Cc1ccc(S(=O)(=O)Nc2ccc3c(c2)CC(=O)N([C@H](C)CO)C[C@H](C)[C@H](CN(C)Cc2ccc(Cl)c(Cl)c2)O3)cc1,active
17,COc1ccc(S(=O)(=O)Nc2ccc3c(c2)CC(=O)N([C@H](C)CO)C[C@H](C)[C@@H](CN(C)Cc2ccc(Oc4ccccc4)cc2)O3)cc1,inactive
18,COc1ccc(S(=O)(=O)Nc2ccc3c(c2)C(=O)N([C@H](C)CO)C[C@H](C)[C@@H](CN(C)Cc2ccc(Oc4ccccc4)cc2)O3)cc1,active
19,O=c1[nH]cnc2nc[nH]c12,inactive
20,OCC1c2ccccc2-c2ccccc21,inactive
21,S=c1[nH]c2ccccc2s1,inactive

row,Compound,cytotoxicity call
1,CC(C[N+](C)(C)C)OC(N)=O.[Cl-] (stereo not given),inactive
2,O=C(C[C@H]1C[C@H]2c3cc(NC(=O)Nc4ccc(C(F)(F)F)cc4)ccc3O[C@H]2[C@H](CO)O1)NCCc1ccccc1,inactive
3,CC(C)NC(=O)Nc1ccc2c(c1)C(=O)N([C@H](C)CO)C[C@@H](C)[C@@H](CN(C)S(=O)(=O)c1cn(C)cn1)OCCCC[C@H](C)O2,inactive
4,COc1ccc2c(O[C@H]3CCCC[C@@H]3OC)nccc2c1-n1ccnc1-c1c[nH]c2c(N)c(F)cc(C#N)c12,active
5,C[C@@H]1CCCCO[C@H](CN(C)S(=O)(=O)c2ccc(Cl)cc2)[C@H](C)CN([C@@H](C)CO)C(=O)c2cc(NS(=O)(=O)c3ccc(F)cc3)ccc2O1,active
6,C[C@@H]1CN([C@@H](C)CO)C(=O)c2cc(NC(=O)Nc3ccc(F)cc3)ccc2O[C@H]1CN(C)Cc1ccc(-c2ccccc2)cc1,active
7,COCCOC(=O)N1C(=O)[C@@]2(c3cc(C#CC4=CCCCC4)ccc31)[C@H](C(=O)N1CCN(c3ncccn3)CC1)[C@H]1C(=O)O[C@H](c3ccccc3)[C@H](c3ccccc3)N1[C@@H]2c1ccc(O)cc1,inactive
8,C[C@H](CO)N1C[C@H](C)[C@H](CN(C)C(=O)Nc2ccc(F)cc2)Oc2ccc(NS(=O)(=O)c3cn(C)cn3)cc2C1=O,inactive
9,C[C@H](CO)N1C[C@H](C)[C@H](CN(C)C(=O)Nc2ccc3c(c2)OCO3)Oc2c(NC(=O)C3CCOCC3)cccc2C1=O,inactive
10,C[C@@H]1CN([C@@H](C)CO)C(=O)c2cccc(N(C)C)c2O[C@@H]1CN(C)S(=O)(=O)c1ccc(Cl)cc1,inactive
11,COc1ccc(CN(C)C[C@@H]2Oc3c(NC(=O)Nc4cccc5ccccc45)cccc3C(=O)N([C@H](C)CO)C[C@@H]2C)cc1,inactive
12,C[C@@H]1CCCCO[C@H](CN(C)S(=O)(=O)c2ccc(Cl)cc2)[C@@H](C)CN([C@@H](C)CO)C(=O)c2cc(NS(=O)(=O)c3ccc(F)cc3)ccc2O1,inactive
13,C#Cc1ccc([C@@H]2C=C(C(=O)N3CCN(Cc4ccc5c(c4)OCO5)CC3)O[C@H](OCC)[C@H]2CCCO)cc1,inactive
14,C[C@@H]1CN([C@H](C)CO)C(=O)c2cc(NS(=O)(=O)c3ccc(Cl)cc3)ccc2O[C@@H](C)CCCCO[C@@H]1CN(C)Cc1ccc(Cl)c(Cl)c1,active
15,O=C(O)c1ccc2ccccc2c1,inactive
16,Cc1noc(C)c1NC(=O)N(C)C[C@@H]1OCCCC[C@@H](C)Oc2ccc(NC(=O)c3ccccc3)cc2C(=O)N([C@H](C)CO)C[C@H]1C,inactive
17,C[C@H]1CCCCO[C@H](CN(C)S(=O)(=O)c2cn(C)cn2)[C@@H](C)CN([C@@H](C)CO)C(=O)c2cc(NC(=O)CCCN(C)C)ccc2O1,inactive
18,Cc1ccc(S(=O)(=O)Nc2ccc3c(c2)CC(=O)N([C@@H](C)CO)C[C@H](C)[C@@H](CN(C)Cc2ccc(-c4ccccc4)cc2)O3)cc1,inactive
19,C[C@H](CO)N1C[C@H](C)[C@H](CN(C)C(=O)Nc2ccc3c(c2)OCO3)OCCCC[C@H](C)Oc2ccc(NC(=O)Nc3ccccc3)cc2C1=O,inactive
20,CC1=C(C(=O)O)N2C(=O)[C@@H](NC(=O)[C@H](N)c3ccc(O)cc3)[C@H]2SC1,inactive
21,C[C@@H]1CN([C@@H](C)CO)S(=O)(=O)c2ccc(-c3cncnc3)cc2O[C@H]1CN(C)C(=O)Cc1ccccc1,inactive
